# Compounds with a hit are over-represented: about 10% of the library has one in this group of screens.
# NIH3T3 tox: kills NIH 3T3 cells. NIH 3T3 viability, CellTiter-Glo ATP luminescence, 48-72 h. Potency, µM (highest dose often 96.7 µM), usual class: inhibitors. 4.3% of 94,000 active. AID 1345082; also: nearly all actives have a fitted effect of over 55% in size
#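 Cytotoxicity was measured by CellTiter-Glo ATP luminescence after 48 or 72 h compound exposure at 37 °C. Mouse NIH 3T3 fibroblasts were seeded at 400 cells/well and dosed by 23 nL pin transfer.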
# NPR1 antag: antagonists of human natriuretic peptide receptor Npr1; P16066; HEK293 hNpr1 GloSensor cGMP, ANP-stimulated luminescence; Potency, µM (titrated, usually from 46.3 µM), usual class: inhibitors; 1.6% of 76,000 active; AID 1347048; calls by dose curve; also: nearly all actives have a fitted effect of over 60% in size
#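 Compound pre-incubated 30 min at room temperature on GloSensor-loaded HEK293 cells stably carrying hNpr1 and the pGS-40F cGMP biosensor. Stimulation uses hNppA at 0.1 nM final; luminescence is taken at baseline and 20 min post-agonist.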
# FLuc inh: blocks purified firefly luciferase enzyme activity. 2.5% of 76,000 active. purified P. pyralis luciferase, luminescence, biochemical. P08659. Potency, µM (highest dose often 115 µM), actives largely listed as inhibitors; also: nearly all actives have a fitted effect of over 65% in size
#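 Purified 10nM P. pyralis luciferase with 10uM D-luciferin and 10uM ATP in 50mM Tris acetate pH 7.5, 10mM Mg acetate, 0.01% Tween-20, 0.05% BSA. qHTS titration; luminescence read by CCD imager.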
# HEK293 tox: HEK 293 cell cytotoxicity; 6.6% of 94,000 active; HEK 293 viability, ATP luminescence (CellTiter-Glo), 48-72 h; Potency, µM (titrated, usually from 115 µM), hits mostly inhibitors; also: nearly all actives have a fitted effect of over 60% in size
#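 Cytotoxicity was scored by loss of ATP-coupled luminescence (CellTiter-Glo) in HEK 293 cells. Compound treatment ran 48 or 72 hr at 37 degree Celsius, 5% CO2, 95% humidity.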
# GPT2 inh: GPT2 alanine aminotransferase inhibition; Potency, µM (doses to about 57.7 µM), hits mostly inhibitors; Recombinant GPT2, coupled pyruvate oxidase/HRP Amplex Red fluorescence; 0.25% of 100,000 active; AID 1671188; also: nearly all actives have a fitted effect of over 60% in size
# Target sequence (Q8TD30 whole entry, looked up): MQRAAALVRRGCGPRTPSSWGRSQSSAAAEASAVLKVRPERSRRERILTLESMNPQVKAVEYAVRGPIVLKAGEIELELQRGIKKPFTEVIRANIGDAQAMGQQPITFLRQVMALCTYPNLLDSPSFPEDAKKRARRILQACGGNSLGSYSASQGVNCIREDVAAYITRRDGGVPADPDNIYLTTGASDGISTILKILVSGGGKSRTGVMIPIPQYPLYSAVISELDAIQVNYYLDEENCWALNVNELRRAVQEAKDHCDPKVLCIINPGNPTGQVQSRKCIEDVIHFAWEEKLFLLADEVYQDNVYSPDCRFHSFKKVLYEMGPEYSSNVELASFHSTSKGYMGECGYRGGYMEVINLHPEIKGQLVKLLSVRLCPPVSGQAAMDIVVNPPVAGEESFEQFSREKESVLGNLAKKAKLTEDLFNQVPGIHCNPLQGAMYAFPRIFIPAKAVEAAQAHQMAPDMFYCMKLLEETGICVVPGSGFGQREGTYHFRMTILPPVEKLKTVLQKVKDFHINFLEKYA
#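 Recombinant GPT2 (10ng/uL) with 250uM a-KG and 2mM L-alanine, 30 min at room temperature, in HEPES pH 7.5 buffer. Pyruvate detected by pyruvate oxidase/HRP/Amplex Red fluorescence after 30 min in the dark; AOA (50uM) as positive control.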
# Numbers stand for hits; – = inactive; ? = inconclusive; · = no result shown; [ ] = remark or other dose. Unless noted, calls follow the shape of the dose curve; as a rule, active = well fitted curve in the direction sought with a large enough effect; inconclusive = small, poorly fitted or top-dose-only effect, or another doubt; inactive = no such curve, though single readings can be large; an effect the other way counts as inactive or inconclusive.
SMILES,NIH3T3 tox,NPR1 antag,FLuc inh,HEK293 tox,GPT2 inh
COc1ccc(S(=O)(=O)N2CC(n3cnnc3C3CC3)C2)cc1,–,·,·,?,–
Cc1ccc(F)cc1S(=O)(=O)N[C@@H]1CN(c2ncccn2)C[C@H]1CN(C)C,–,–,–,?,–
Cn1ncc2c(C(=O)NCC(F)F)cc(-c3cccc(F)c3)nc21,?,·,·,56µM,·
O=C(c1ccc(F)cc1)N1CCC(C(=O)N2CCCC(c3nc4ccncc4[nH]3)C2)CC1 (stereo not given),–,·,·,–,–
COc1cccc(C(=O)N(C)C(C)c2cccs2)c1 (stereo not given),–,–,–,–,–
COC(=O)[C@@H]1[C@H]2C[C@@H]3c4[nH]c5ccccc5c4CCN3C[C@@H]2CC[C@@H]1O,·,·,·,·,–
CCN1c2cc(C(=O)Nc3cccc(SC)c3)ccc2C(=O)N2CCCCCC21 (stereo not given),22.4µM,?,–,22.4µM,–
COc1cccc(CC2(CO)CCCN(c3ccc(-c4nccn4C)nn3)C2)c1 (stereo not given),?,–,–,20µM,–
CC1=C[C@@H](CN2CCN(C)CC2)[C@H](C(C)C)C[C@H]1Cc1nnc(-c2ccc(C)cc2)o1,22µM,–,–,28µM,–
Cn1ncc2c(C(=O)NCc3cccc(F)c3)cc(-c3ccc(Cl)cc3)nc21,?,·,·,45µM,–
CC(C)(C)c1cccc(CN2CCC3(CCNCC3)C2)c1O,22µM,–,–,22µM,–
CC(C)CNC(=O)c1ccc(-c2nnc3ccc(NC(=O)C4CC4)cn23)cc1,–,–,–,?,–
CC(C)(N)c1ccc(-c2nc3ccccc3nc2-c2ccccc2)cc1,·,·,·,·,–
CC1(CCCCc2ccccc2)COc2ccc(C(=O)NCc3ccncc3)cc2N1 (stereo not given),?,?,–,89µM,–
CC(=O)Nc1ccc(NC(=O)Cn2ccn3nc4c(c3c2=O)CCCCC4)cc1,?,–,–,35.5µM,?
Cc1ccc(C2NC(=O)N(CC(=O)Nc3c(C)cccc3Cl)C3=C2C(=O)OC3)cc1 (stereo not given),–,–,–,–,–
COc1cccc(NC(=O)c2ccc3c(c2)C(O)CCCCCN3C)c1 (stereo not given),?,–,35.5µM,?,–
O=C(C1CC=CC1)N1CCC[C@H](n2c(=O)n(Cc3cccc(F)c3)c3cccnc32)C1,?,·,·,?,–
O=S(=O)(c1ccccc1C(F)(F)F)N1CC(c2nc(-c3ccncc3)no2)C1,?,–,–,?,?
CNC(=O)CCn1ncc2cc(OC3CCc4cccc(-c5cccc(F)c5)c43)ccc21 (stereo not given),?,–,–,?,–
Cc1ccc2oc(CN3CCCn4nc(C(O)CN(C)C)cc4C3)c(C)c2c1 (stereo not given),?,–,–,?,–[11.5 µM]
COCc1ccc2c(c1)c(OC(C)(C)C(=O)NC1CCC(O)CC1)nn2CCC(C)C (stereo not given),13µM,–,–,?,–
COc1cc(NC(=O)C[C@H]2NC(=O)c3ccccc3NC2=O)ccc1-n1nc(C)cc1C,–,–,–,–,–
Cc1ccc(NC(=O)c2nc3sccn3c2-c2ccc(C(F)(F)F)cc2)cc1,?,·,·,?,–
COc1cc([C@H]2Oc3cc([C@H]4Oc5cc(O)cc(O)c5C(=O)[C@H]4O)ccc3O[C@H]2CO)ccc1O,·,·,·,·,12µM
SMILES,NIH3T3 tox,NPR1 antag,FLuc inh,HEK293 tox,GPT2 inh
O=S(=O)(c1ccc(Cl)cc1)c1nnn2c1nc(NCc1ccc(F)cc1)c1ccccc12,32µM,·,·,?,–
CC[C@H]1CN(C(C)=O)CC[C@H]1CC(=O)Nc1nccs1,100µM,–,–,112µM,?
Cc1ccc(-c2c(C(=O)Nc3ccc(F)cc3)nc3sccn23)cc1,?,·,·,?,–
CN1CCC2(Cc3ccccc3CN(C(=O)c3cccc(Cl)c3)C2)C1 (stereo not given),?,·,·,?,–
O=C(NCCc1ccccc1)C1CCCN1C(=O)c1cccc(-c2cccnc2)c1 (stereo not given),?,·,·,–,·
COc1ccc(-c2noc([C@@H]3Cc4nc[nH]c4CN3C(=O)NC3CCCCC3)n2)cc1,?,–,?,–,–
Cc1cc(C(F)(F)F)nn1CC(=O)NCCc1ncc(C)n1C(C)C,–,·,·,–,–
COCC(=O)N1CCN(c2ccc3nnc(-c4ccccc4)n3n2)CC1,–,·,·,–,·
O=C(Cn1cccc1-c1nc(-c2ccccc2)no1)Nc1ccc(F)c(F)c1,–,–,–,–,–
c1ccc(-c2ccnc(NCC3OCCc4ccccc43)n2)nc1 (stereo not given),?,–,45µM,40µM,–
CC(C)(C)NC(=O)N1CCCC1c1nc(CCOCC2CCCC2)no1 (stereo not given),–,–,–,–,–
Cc1ccc2oc(C(=O)N(C)Cc3cc(-c4ccccc4)no3)c(C)c2c1,–,–,–,?,–
Cc1ccccc1N1Cc2c(NCCCc3ccccc3)ncnc2N(C)CC1=O,45µM,–,–,?,?
N#Cc1cc([N+](=O)[O-])c2sc(C(N)=O)[n+]([O-])c2c1,·,·,·,·,13µM
CC(C)(C)c1ccc(-c2cc(C[C@H]3CNCC[C@H]3CC(=O)N3CCC(Cc4ccccc4)CC3)no2)cc1,–,–,–,–,–
Cc1coc2c1C(=O)C(=O)c1c-2ccc2c1CCCC2(C)C,·,·,·,·,14µM
Cn1cc(CC(=O)N2CCCc3ncc(C(=O)N4CCCC[C@@H]4Cc4ccccc4)cc32)c2ccccc21,?,–,–,39.8µM,–
CN(Cc1ccccc1)C(=O)c1ccc2c(c1)NC(C)(CNCc1ccccc1)CO2 (stereo not given),89.1µM,–,–,?,–
c1cc(Cn2ccc3c(N4CCOCC4)nc(-c4ccc5cn[nH]c5c4)cc32)ccn1,25µM,–,–,40µM,–
N#Cc1ccc(CN2CCC3(C2)C(=O)N(c2ccccc2)c2ccccc23)cc1 (stereo not given),?,·,·,15.8µM,–
CC(=O)Nc1ccccc1-c1c(C)nn2c1N(CCCc1ccccc1)CCC2,25µM,?,–,?,–
CC(NC(=O)c1cccc2c1CCN2C(=O)Nc1ccc(F)cc1)c1ccccn1 (stereo not given),?,11µM,0.79µM,?,–
O=C(NC1CCCC1)N1CCCC(C(=O)N2CCC(N3Cc4ccccc4C3=O)CC2)C1 (stereo not given),–,·,·,–,–
CC1=C[C@@H](CNC(=O)c2ccccn2)[C@H](C(C)C)C[C@H]1CC(=O)N1CCCC1,100µM,–,–,?,–
COc1ccc(-c2cc(N3CCC(NC(=O)c4ccc(F)c(Cl)c4)C3)n[nH]2)cc1 (stereo not given),39.8µM,–,–,?,–
O=C1CC(c2ccccc2)N(C(=O)CNC(=O)c2[nH]nc3c2COc2ccccc2-3)CCCCCN1 (stereo not given),?,–,–,32µM,–
